Results published in PubChem BioAssay (NCATS).
Results filed as inconclusive are left out. Active and inactive are the calls of the source. Calls come from the whole dose curve; as a rule, active = well fitted curve in the direction sought with a large enough effect; inconclusive = small, poorly fitted or top-dose-only effect, or another doubt; inactive = no such curve, though single readings can be large; an effect the other way counts as inactive or inconclusive.

What was measured:
NIH3T3 = test: qHTS assay to identify novel small-molecules to repurpose for Merkel cell carcinoma treatment (AID 1296009); conditions: MCC and control cell lines, CellTiter-Glo viability, 72 h; at 44.8 µM (top of the series) unless noted; note: nearly all actives have a fitted effect of over 60% in size
Procedure, shortened: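 qHTS format: cells treated with library compounds in DMSO across 8 (NPC) or 11 (MIPE) concentrations. Readout after 72 hr at 37 degree celsius was CellTiter-Glo luminescence.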

C33A = test: Primary qHTS to identify gynecologic anti-cancer compounds using libraries of approved drugs and bioactive compounds (AID 1345084); conditions: Gynecologic cancer cell panel viability, ATPlite luminescence, 48 h; series mostly up to 57.5 µM; note: % is set by controls: 0 for no effect and ±100 for the full control effect; nearly all actives have a fitted effect of over 55% in size
Procedure, shortened: (§1)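 Cell viability after 48 h drug treatment, ATPlite luminescence readout; five doses.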

CAOV3 = test: as above; conditions: Gynecologic cancer cell panel viability, ATPlite luminescence, 48 h; series mostly up to 57.5 µM
Procedure, shortened: as §1

CASKI = test: as above; conditions: Gynecologic cancer cell panel viability, ATPlite luminescence, 48 h; series mostly up to 57.5 µM
Procedure, shortened: as §1

Es-2 = test: as above; conditions: Gynecologic cancer cell panel viability, ATPlite luminescence, 48 h; series mostly up to 57.5 µM
Procedure, shortened: as §1

HeLa = test: as above; conditions: Gynecologic cancer cell panel viability, ATPlite luminescence, 48 h; series mostly up to 57.5 µM
Procedure, shortened: as §1

Hek293T = test: as above; conditions: Gynecologic cancer cell panel viability, ATPlite luminescence, 48 h, control line for the selectivity index; series mostly up to 57.5 µM
Procedure, shortened: as §1

JEG-3 = test: as above; conditions: Gynecologic cancer cell panel viability, ATPlite luminescence, 48 h; series mostly up to 57.5 µM
Procedure, shortened: as §1

OV90 = test: as above; conditions: Gynecologic cancer cell panel viability, ATPlite luminescence, 48 h; series mostly up to 57.5 µM
Procedure, shortened: as §1

PA-1 = test: as above; conditions: Gynecologic cancer cell panel viability, ATPlite luminescence, 48 h; series mostly up to 57.5 µM
Procedure, shortened: as §1

SKOV3 = test: as above; conditions: Gynecologic cancer cell panel viability, ATPlite luminescence, 48 h; series mostly up to 57.5 µM
Procedure, shortened: as §1

Tov-21-G = test: as above; conditions: Gynecologic cancer cell panel viability, ATPlite luminescence, 48 h; series mostly up to 57.5 µM
Procedure, shortened: as §1

Tov112D = test: as above; conditions: Gynecologic cancer cell panel viability, ATPlite luminescence, 48 h; series mostly up to 57.5 µM
Procedure, shortened: as §1

CC1(CO)CC2C(O)C(=O)C3(CO)CC3(C)C2C1 (configuration not stated)
inactive: outcome (NIH3T3) | Potency (C33A) | Potency (CAOV3) | Potency (CASKI) | Potency (Es-2) | Potency (HeLa) | Potency (Hek293T) | Potency (JEG-3) | Potency (OV90) | Potency (PA-1) | Potency (SKOV3) | Potency (Tov-21-G) | Potency (Tov112D)

C[C@@H]1O[C@@H](O[C@H]2[C@H](O[C@H]3[C@H](O[C@H]4CC[C@@]5(C=O)C(CC[C@]6(C)C5CC=C5C7CC(C)(C)C[C@@H](O)[C@]7(C)CC[C@]56C)C4(C)C)O[C@H](C(=O)O)[C@@H](O)[C@@H]3O)OC[C@@H](O)[C@@H]2O)[C@H](O)[C@H](O)[C@H]1O (some centres not stated)
inactive: outcome (NIH3T3) inactive [at 9.27 µM] | activity change, negative = cytotoxicity (C33A) 7.86% [at 11.6 µM] | activity change, negative = cytotoxicity (CAOV3) 38.3% [at 11.6 µM] | activity change, negative = cytotoxicity (CASKI) 0.905% [at 11.6 µM] | activity change, negative = cytotoxicity (Es-2) 9.36% [at 11.6 µM] | activity change, negative = cytotoxicity (HeLa) 2.37% [at 11.6 µM] | activity change, negative = cytotoxicity (Hek293T) -7.04% [at 11.6 µM] | activity change, negative = cytotoxicity (JEG-3) 9.31% [at 11.6 µM] | activity change, negative = cytotoxicity (OV90) 6.53% [at 11.6 µM] | activity change, negative = cytotoxicity (PA-1) 13.9% [at 11.6 µM] | activity change, negative = cytotoxicity (SKOV3) 13.5% [at 11.6 µM] | activity change, negative = cytotoxicity (Tov-21-G) 8.97% [at 11.6 µM] | activity change, negative = cytotoxicity (Tov112D) 15.2% [at 11.6 µM]

CC1=CCC2C(C)(CO)CCCC2(CO)C1CO (configuration not stated)
inactive: outcome (NIH3T3) | Potency (C33A) | Potency (CAOV3) | Potency (CASKI) | Potency (Es-2) | Potency (HeLa) | Potency (Hek293T) | Potency (JEG-3) | Potency (OV90) | Potency (PA-1) | Potency (SKOV3) | Potency (Tov-21-G) | Potency (Tov112D)

COC(=O)c1cc(CN2CCN(C(=N)N)CC2)cc(C(=O)N2CCN(C(=O)c3ccc(C(=N)N)cc3)CC2)c1
inactive: outcome (NIH3T3) | Potency (C33A) | Potency (CAOV3) | Potency (CASKI) | Potency (Es-2) | Potency (HeLa) | Potency (Hek293T) | Potency (JEG-3) | Potency (OV90) | Potency (PA-1) | Potency (SKOV3) | Potency (Tov-21-G) | Potency (Tov112D)

CC1(C)CCC(C)(C)c2cc([C@@H](O)C(=O)Nc3ccc(C(=O)O)cc3F)ccc21
inactive: outcome (NIH3T3) | Potency (C33A) | Potency (CAOV3) | Potency (CASKI) | Potency (Es-2) | Potency (HeLa) | Potency (Hek293T) | Potency (JEG-3) | Potency (OV90) | Potency (PA-1) | Potency (SKOV3) | Potency (Tov-21-G) | Potency (Tov112D)

CC(CCC1(O)OC2CC3C4CCC5CC(O[C@@H]6O[C@H](CO)[C@@H](O)[C@H](O)[C@H]6O[C@@H]6OC[C@@H](O)[C@H](O)[C@H]6O)C(O)CC5(C)C4CCC3(C)C2C1C)CO[C@@H]1O[C@H](CO)[C@@H](O)[C@H](O)[C@H]1O (some centres not stated)
inactive: outcome (NIH3T3) inactive [at 9.27 µM] | activity change, negative = cytotoxicity (C33A) 4.8% [at 11.6 µM] | activity change, negative = cytotoxicity (CAOV3) 10.9% [at 11.6 µM] | activity change, negative = cytotoxicity (CASKI) 14.6% [at 11.6 µM] | activity change, negative = cytotoxicity (Es-2) -0.82% [at 11.6 µM] | activity change, negative = cytotoxicity (HeLa) -1.03% [at 11.6 µM] | activity change, negative = cytotoxicity (Hek293T) -3.21% [at 11.6 µM] | activity change, negative = cytotoxicity (JEG-3) 4.38% [at 11.6 µM] | activity change, negative = cytotoxicity (OV90) -1.54% [at 11.6 µM] | activity change, negative = cytotoxicity (PA-1) 17.2% [at 11.6 µM] | activity change, negative = cytotoxicity (SKOV3) 0% [at 11.6 µM] | activity change, negative = cytotoxicity (Tov-21-G) 0.148% [at 11.6 µM] | activity change, negative = cytotoxicity (Tov112D) 1.16% [at 11.6 µM]

O=C(/C=C/c1ccc(O)cc1)OC[C@]12O[C@H]1[C@@H](O)[C@@H]1C=CO[C@@H](O[C@@H]3O[C@H](CO)[C@@H](O)[C@H](O)[C@H]3O)[C@@H]12
inactive: outcome (NIH3T3) inactive [at 17.4 µM] | Potency (C33A) | Potency (CAOV3) | Potency (CASKI) | Potency (Es-2) | Potency (HeLa) | Potency (Hek293T) | Potency (JEG-3) | Potency (OV90) | Potency (PA-1) | Potency (SKOV3) | Potency (Tov-21-G) | Potency (Tov112D)

CC12CC34C=CC(=O)C(C)(CCC(=O)O)C3C(CC1C4)O2 (configuration not stated)
inactive: outcome (NIH3T3) | Potency (C33A) | Potency (CAOV3) | Potency (CASKI) | Potency (Es-2) | Potency (HeLa) | Potency (Hek293T) | Potency (JEG-3) | Potency (OV90) | Potency (PA-1) | Potency (SKOV3) | Potency (Tov-21-G) | Potency (Tov112D)

C[C@@H]1O[C@@H](O[C@@H]2[C@@H](O)[C@H](O[C@@H]3[C@@H](O)[C@@H](O)[C@H](O[C@H]4[C@H](OC(=O)[C@]56CCC(C)(C)C[C@H]5C5=CCC7[C@@]8(C)C[C@H](O)[C@H](O[C@@H]9O[C@H](C(=O)O)[C@@H](O)[C@H](O)[C@H]9O)[C@@](C)(CO)C8[C@H](O)C[C@@]7(C)[C@]5(C)CC6)OC[C@H](O)[C@@H]4O)O[C@H]3C)OC[C@H]2O)[C@H](O)[C@H](O)[C@H]1O (some centres not stated)
inactive: outcome (NIH3T3) inactive [at 9.27 µM] | activity change, negative = cytotoxicity (C33A) -3.84% [at 6.55 µM] | activity change, negative = cytotoxicity (CAOV3) 1.69% [at 6.55 µM] | activity change, negative = cytotoxicity (CASKI) -21.9% [at 6.55 µM] | activity change, negative = cytotoxicity (Es-2) 7.07% [at 6.55 µM] | activity change, negative = cytotoxicity (HeLa) 9.33% [at 6.55 µM] | activity change, negative = cytotoxicity (Hek293T) -1.15% [at 6.55 µM] | activity change, negative = cytotoxicity (JEG-3) -4.08% [at 6.55 µM] | activity change, negative = cytotoxicity (OV90) -1.61% [at 6.55 µM] | activity change, negative = cytotoxicity (PA-1) 3.21% [at 6.55 µM] | activity change, negative = cytotoxicity (SKOV3) -6.44% [at 6.55 µM] | activity change, negative = cytotoxicity (Tov-21-G) -4.43% [at 6.55 µM] | activity change, negative = cytotoxicity (Tov112D) 4.06% [at 6.55 µM]
